# Source: PubChem BioAssay (NCATS)
# Records with an inconclusive call do not appear. A number with no mark means an inactive call. Calls follow the shape of the dose curve; as a rule, active = well fitted inhibition curve with a large enough effect; inconclusive = small, poorly fitted or top-dose-only effect; inactive = flat fitted curve, though single readings scatter.
# Biological target: Calcium and integrin-binding protein 1 (Homo sapiens) (UniProt Q99828)
# Assay: Primary qHTS for Identification of Calcium Integrin Binding Protein 1 (CIB1) Competitor (AID 1508620);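 also: GST tagged CIB1 binding a fluorescein labelled alphaIIb integrin peptide tracer; top concentration of the series differs between compounds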
# Conditions: CIB1-GST / FITC-alphaIIb peptide fluorescence polarization; series mostly up to 114 µM; activity change, negative = inhibition: at the top concentration
# Summary of the method: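 Fluorescence polarization competition: CIB1-GST (1 uM final) preincubated with compound 15 min at room temperature, then FITC-labeled alphaIIb peptide (100 nM final) added for another 15 min. Polarization read at Ex 480/Em 540.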
# % is scaled to controls: 0 for no effect and ±100 for the full control effect.
# Sequence of Calcium and integrin-binding protein 1 (Homo sapiens) (Q99828 whole entry, looked up): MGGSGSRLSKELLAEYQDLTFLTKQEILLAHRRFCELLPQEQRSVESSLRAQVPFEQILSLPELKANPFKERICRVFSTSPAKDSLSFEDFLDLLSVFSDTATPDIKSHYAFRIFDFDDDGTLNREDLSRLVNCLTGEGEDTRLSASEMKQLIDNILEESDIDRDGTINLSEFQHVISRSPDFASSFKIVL
row,SMILES,"activity change, negative = inhibition"
1,COc1cc(C(=S)N2CCOCC2)ccc1O,4.12%
2,O=C(Oc1cccc2cccnc12)c1ccccc1,-6.26%
3,COc1cc(O)c(C(=O)c2ccccc2)cc1S(=O)(=O)O,-3.02%
4,O=[N+]([O-])c1ccc(/C=N\O)o1,0.334%
5,O=C(O)CCNC(=O)c1ccccc1,3.85%
6,Cn1c(=O)c2[nH]c(Br)nc2n(C)c1=O,-2.32%
7,NC1CCN(c2nc3c(cc2F)c(=O)c(C(=O)O)cn3-c2ccc(F)cc2F)C1 (stereo unspecified),-5.39%
8,COc1ccc(C(=O)c2ccccc2)c(O)c1,-6.59%
9,O=C(Nc1ccccc1)OCC(CN1CCCCC1)OC(=O)Nc1ccccc1 (stereo unspecified),-0.426%
10,Nc1nc(Cl)nc2c1ncn2[C@@H]1O[C@H](CO)[C@@H](O)[C@@H]1F,-4.07%
11,CC[N+](C)(CC)CCOC(=O)C(O)(c1ccccc1)C1CCCCC1 (stereo unspecified),-6.25%
12,CN(Cc1ccc(C(C)(C)C)cc1)Cc1cccc2ccccc12,5.42%
13,CC(=O)N[C@@H](CCC(=O)O)C(=O)O,2.06%
14,CC(=O)NO,4%
15,CN1CCN(C2=Nc3ccccc3Sc3ccc(Cl)cc32)CC1,5.96%
16,CCN1CCN(C(=O)N[C@@H](C(=O)N[C@@H]2C(=O)N3C(C(=O)O)=C(CSc4nnnn4C)CS[C@H]23)c2ccc(O)cc2)C(=O)C1=O,-13.7%
17,COc1cc(C(=O)N2CCCCCCC2)cc(OC)c1OC,1.91%
18,C#C[C@]1(O)CC[C@H]2[C@@H]3CCC4=CC(=O)CC[C@@H]4[C@H]3CC[C@@]21CC,-2.27%

row,SMILES,"activity change, negative = inhibition"
1,COc1ccc(/C=N/NC(=O)c2ccncc2)cc1OC,-4.67%
2,Nc1nc(N)c(-c2ccccc2)s1,1.57%
3,O=C1C(O)=C(O)C(=O)C(O)=C1O,-5.08%
4,Cc1cccc(C)c1NC(=O)CN1CCCC1,3.03%
5,c1ccc(CC2=NCCN2)cc1,-0.722%
6,Cc1ncc(CO)c(C=O)c1O,9.09%
7,CCCN(CCC)S(=O)(=O)c1ccc(C(=O)O)cc1,0.902%
8,CCCCN1C[C@H](O)[C@@H](O)[C@H](O)[C@H]1CO,3.45%
9,CCOc1ccccc1C(N)=O,-4.63%
10,O=C1OC(CN2CCOCC2)CN1/N=C/c1ccc([N+](=O)[O-])o1 (stereo unspecified),-2.07%
11,OC[C@H]1O[C@@H](Oc2ccc(O)cc2)[C@H](O)[C@@H](O)[C@@H]1O,-1.92%
12,c1ccc(-c2nc[nH]c2-c2ccccc2)cc1,-4.38%
13,Cc1c(-c2ccccc2)oc2c(C(=O)OCCN3CCCCC3)cccc2c1=O,3.34%
14,O=C(Nc1ccc([N+](=O)[O-])cc1)Nc1ccc([N+](=O)[O-])cc1,-2.88%
15,CCOCCn1c(N2CCCN(C)CC2)nc2ccccc21,0.238%
16,N=C(N)N1CCc2ccccc2C1,-1.23% [at 12.4 µM]
17,Cc1cc(-c2ccccc2)nnc1NCCN1CCOCC1,-0.589%
18,CC(=O)Nc1ccc(CC(=O)O)cc1,-1.38%
